From PubChem BioAssay
This is a sample that favours compounds with a hit; in the whole collection about 4.3% have one here.
FAS-TE inh – FAS thioesterase (human) inhibition | hit rate 0.67% among 360,000 | inhibition, % at 15 µM | recombinant FAS-TE, OMFH fluorogenic substrate, fluorescence endpoint | AID 602261;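 active = compounds whose normalised, plate-corrected inhibition of enzyme fluorescence in the single-dose primary screen is 50% or more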;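 also: 0% = DMSO with enzyme and 100% = substrate without enzyme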
rCAG RNA binder – molecules binding r(CAG) RNA repeats | inhibition, % at 3 µM | hit rate 1.3% among 370,000 | AID 651821 | r(CAG) RNA repeat, TO-PRO-1 dye displacement fluorescence;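 active = inhibition above the plate cutoff, the mean of all test compounds on that plate plus 3 SD, cut at about 35% in these data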;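 also: 0% = DMSO alone and 100% = 100 µM mitoxantrone as full dye displacement; higher means more dye released from RNA so lower well fluorescence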
GRIN3A LBD mod – modulators (binders) of human NR3A ligand-binding domain | NR3A LBD differential scanning fluorimetry, Tm shift; 0% = protein alone, 100% = glycine-bound protein | Tm shift relative to glycine control, % at 25 µM | hit rate 2.5% among 340,000;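 active = melting temperature shift of at least 10% of the positive control shift, at one fixed dose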
NadD block – inhibitors of Staphylococcus aureus NadD. purified NadD enzyme, colorimetric absorbance read-out. inhibition, % at 20 µM. hit rate 0.78% among 360,000; in the data active = inhibition above about 26%
NadD inh conf – NadD (S. aureus) inhibition, single concentration confirmation. purified S. aureus NadD, colorimetric enzyme assay. inhibition, % at 20 µM. shares compounds with NadD block. hit rate 13% among 2,000; in the data active = inhibition mostly above about 42%, no sharp cut-off; inactive = mostly below about 42%
rCAG binder conf – r(CAG) RNA repeat binding, confirmation. hit rate 70% among 4,300. shares compounds with rCAG RNA binder. inhibition, % at 3 µM. TO-PRO-1 dye displacement fluorescence;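 active = inhibition above a per-plate cutoff, the mean inhibition of sample wells plus 3 SD, cut at about 35% in these data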;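 also: loss of TO-PRO-1 fluorescence as compound displaces dye from 1x1 AA loop RNA; 0% = DMSO only wells and 100% = 100 µM mitoxantrone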
DNA CAG counter – counter-screen for rCAG RNA binders: DNA CAG dye complex inhibitors; hit rate 94% among 4,300; d(CAG) DNA oligo TO-PRO-1 dye displacement, fluorescence; inhibition, % at 3 µM; shares compounds with rCAG RNA binder;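 active = inhibition above its plate's cutoff, the mean test-well inhibition plus 3 SD, cut at about 4.8% in these data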;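 also: 0% = DNA dye mix with DMSO and 100% = 100 µM mitoxantrone; hits displace the dye from DNA and so lower well fluorescence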
DNA CAG DR – disrupts DNA CAG TO-PRO-1 complex in dose response; hit rate 20% among 250; shares compounds with rCAG RNA binder; IC50, µM; DNA CAG/GTC duplex TO-PRO-1 dye displacement fluorescence; AID 686960; in the data active = IC50 below about 10 µM
The depositor's hits bear a star; i = inactive; / = no result given; ! = not confirmed by another sample.

SMILES	FAS-TE inh	rCAG RNA binder	GRIN3A LBD mod	NadD block	NadD inh conf	rCAG binder conf	DNA CAG counter	others
O=C(NNC(=S)NCCc1ccccc1)c1ccc(Br)s1	6	54*	-5	-1	/	47*	14*	DNA CAG DR=>30
O=C(NNc1nc2ccc(Cl)cc2s1)c1cc(-c2cccs2)nc2ccccc12	29	55*	-5	44*	48*	50*	25*
Cc1ccccc1NC(=O)COC(=O)c1cccnc1	-5	-2	-9	-1	/	/	/
CCNc1ccc(Br)cc(C(=O)/C=C/c2ccc3c(c2)OCO3)c1=O	-1	39*	-4	52*	25	36*	18*
CSc1ccc(C(c2c(C(=O)O)[nH]c3ccccc23)c2c(C(=O)O)[nH]c3ccccc23)cc1	13	89*	-1	37*	48*	82*	50*
Cc1ccc(S(=O)(=O)CC(=O)c2ccc([N+](=O)[O-])cc2)cc1	17	4	-1	-5	/	/	/
O=C(O)c1ccc(/C=N/NC(=O)c2cc(-c3ccc4c5c(cccc35)CC4)n[nH]2)cc1	12	81*	-38	28*	34	80*	49*
Cc1ccc(C(=O)Nc2cccc([N+](=O)[O-])c2)cc1S(=O)(=O)Nc1ccc(NC(=O)c2ccccc2)cc1	36	55*	36*	42*	38*	41*	21*
COc1cccc(-c2nnc(SCC(=O)Nc3cccc4ccccc34)n2Cc2ccco2)c1	/	6	/	/	/	/	/
CCN(CC)c1ccc(S(=O)(=O)Nc2cc(Cl)ccc2Cl)cc1NC(=S)NC(=O)C1CCCC1	39	65*	14*	31*	15	71*	35*
COc1ccc(C)cc1N=Nc1ccc(O)c2ncccc12	5	9	-4	23	/	/	/
Oc1oc(-c2ccccc2)nc1/C=N/c1ccccn1	5	2	-8	0	/	/	/
O=S(=O)(/N=C(/Nc1ccc(Cl)c(S(=O)(=O)Nc2ccccc2Cl)c1)c1ccc(F)cc1)c1ccccc1	23	66*	14*	41*!	55*	71*	26*	DNA CAG DR=>30
CN(Cc1ccccc1)C(=O)OCc1cn(Cc2cccc(Cl)c2)nn1	/	3	/	/	/	/	/
Cc1ccc2nc(NNC(=O)c3ccc(S(=O)(=O)N4CCc5ccccc5C4)cc3)sc2c1	23	51*	4	59*	56*	60*	29*
CC(C)NC(=S)Nc1ccc2cn[nH]c2c1	-9	0	0	3	/	/	/
COc1cc(/C=N/NC(=O)CSc2cc(C)c(Br)cc2C)ccc1O	14	6	7	17	/	/	/
O=C(/C=C/c1ccc([N+](=O)[O-])cc1)/C=C/c1ccco1	4	47*	/	38*	32	25	12*
C#CCN1CC(COc2ccccc2)Oc2cccc(Oc3ccc(SC)c(C)c3)c2S1(=O)=O (configuration not stated)	/	8	/	/	/	/	/
CC(=O)C1=C(C)N(Cc2ccc(Cl)cc2)C(=S)NC1c1cccc(Br)c1 (configuration not stated)	/	4	/	/	/	/	/
NC(=S)NC1CCS(=O)(=O)C1 (configuration not stated)	-2	-4	-1	0	/	/	/
Cc1cc(NS(=O)(=O)c2ccc(NC(=O)/C=C/c3ccccc3)cc2)no1	-7	30	-7	0	/	/	/
COc1ccc(-c2csc(Nc3ccc(S(=O)(=O)Nc4cc(OC)nc(OC)n4)cc3)n2)cc1	14	90*	10	28*	42	90*	57*
COc1cc(/C=C/c2ccc3c(Br)cc(Br)c(O)c3n2)ccc1O	12	39*	16*	61*	47	39*	20*
Cc1cc(C)c2nc(NNC(=O)c3cc(-c4cccs4)nc4ccccc34)sc2c1	10	37*	-3	51*	2	42*	18*
CC(C)Cn1c(N)c(C(=O)COC(=O)c2cc(-c3ccco3)nc3ccccc23)c(=O)n(C)c1=O	11	41*	-30	53*	20	39*	20*
